According to PubChem BioAssay AID1851 (National Center for Advancing Translational Sciences (NCATS), 2009):
Screen size: about 16,000 compounds; about 5,700 (36%) were called active. About 24% were inconclusive and are not listed. This is one part of the list. A number with no mark means an inactive call. The call rests on the fitted dose curve; in most records, active means well fitted curve in the direction sought with a large enough effect; inconclusive means small, poorly fitted or top-dose-only effect, or effect the other way; inactive means no such curve, though single readings can be large or run the other way.

Molecular target: Cytochrome P450 1A2 (Homo sapiens) (UniProt P05177)
Assay: Cytochrome panel assay with activity outcomes
Settings: recombinant CYP, pro-luciferin dealkylation, luminescence, p450-cyp1a2; series mostly up to 57.1 µM; activity, negative = inhibition: at the top concentration
On the % scale 0 is the no-effect control and ±100 the full control effect.

Chain of Cytochrome P450 1A2 (Homo sapiens) (P05177 whole entry, looked up): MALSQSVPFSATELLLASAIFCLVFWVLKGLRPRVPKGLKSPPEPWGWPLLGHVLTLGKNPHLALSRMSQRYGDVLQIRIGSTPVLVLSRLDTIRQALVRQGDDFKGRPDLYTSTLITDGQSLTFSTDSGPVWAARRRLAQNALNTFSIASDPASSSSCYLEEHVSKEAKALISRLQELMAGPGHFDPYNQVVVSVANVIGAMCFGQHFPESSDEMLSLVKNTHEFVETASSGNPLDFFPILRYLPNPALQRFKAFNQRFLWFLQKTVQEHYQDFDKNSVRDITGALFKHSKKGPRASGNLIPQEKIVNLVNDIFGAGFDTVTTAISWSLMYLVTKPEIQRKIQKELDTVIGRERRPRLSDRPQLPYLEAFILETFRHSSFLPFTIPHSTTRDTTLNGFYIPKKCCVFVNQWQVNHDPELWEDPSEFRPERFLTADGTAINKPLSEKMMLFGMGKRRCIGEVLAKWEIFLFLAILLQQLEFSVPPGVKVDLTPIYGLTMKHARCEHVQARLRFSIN

Row | SMILES | activity, negative = inhibition | AC50
1 | COc1cc2c(cc1NC(=O)Nc1ccccc1)oc1ccccc12 |  | 2 µM (active)
2 | Cc1ccc(C(=O)NC2CCCCCC2)cc1N1CCCC1=O | -22.9% | 
3 | O=C(O)/C=C/C(=O)Nc1ccccc1-c1ccccc1 | -3.11% | 
4 | Cc1nc([N+](=O)[O-])c(N2CCN(C)CC2)n1Cc1ccccc1 | -2.13% | 
5 | CC(C)(C)OC(=O)[C@H]([C@@H]1N[C@@H](C(=O)O)C(C)(C)S1)N1C(=O)c2ccccc2C1=O | -1.41% [at 2.29 µM] | 
6 | COc1ccc(Oc2ncc3nc(C)c(=O)n(C)c3n2)cc1 |  | 12.6 µM (active)
7 | Cc1cccc(Cc2c(C)nc3nc(SCC(=O)NCc4ccco4)nn3c2C)c1 | -0.503% | 
8 | CCOc1ccc(S(=O)(=O)NCc2ccc(F)cc2)c2cccnc12 |  | inactive
9 | COc1ccc(/C=C/C(=O)NCc2cn(C)nc2C)cc1COc1ccc(Br)cc1 | -26.8% | 
10 | COc1ccc(CCCO[C@@H](Cn2ccnc2)c2ccc(OC)cc2)cc1 |  | 0.0158 µM (active)
11 | CC1CCN(CC(=O)Nc2cccc([N+](=O)[O-])c2)CC1 | -27.6% | 
12 | CCOc1ccc(-n2c(SCC(=O)Nc3ccc4c(c3)OCCO4)nc3c(c2=O)SCC3)cc1 | -12.3% | 
13 | CO/N=C(/CNC(=O)c1ccc(Cl)cc1Cl)c1ccc(Cl)cc1 |  | 2.51 µM (active)
14 | CC(C)/C(=N/[N+](C)(C)C)c1ccccc1 | -16.2% [at 2.29 µM] | 
15 | C#CCn1c(=O)c2c(ncn2C)n(C)c1=O | -16.2% | 
16 | C[N+](C)(C)CC[N+]1(C)Cc2c(Cl)c(Cl)c(Cl)c(Cl)c2C1 | -15.9% | 
17 | CCSC(=N)N | -14.3% | 
18 | c1csc(CNc2ncnc3ccc(-c4ccoc4)cc23)c1 |  | 3.16 µM (active)
19 | Cc1c2c(nc3ccccc13)-c1cccc(=O)n1C2 |  | 0.1 µM (active)
20 | N=C1[C@@H](O)[C@]2(I)c3ccccc3N3C(=N)[C@H](O)[C@@H]4c5ccccc5N1[C@@H]4[C@@H]32 |  | 2.51 µM (active)
21 | CO/N=C\[C@@H](C)[C@H](OCc1ccccc1)C(C)C | -4.31% [at 11.4 µM] | 
22 | COc1ccc(C(=S)Nc2ccccc2)cc1 |  | 0.631 µM (active)
23 | CC1(C)CC(=O)C2=C(C1)Nc1cc3c(cc1C2c1ccc(F)cc1)OCO3 (stereo not given) |  | 6.31 µM (active)
24 | CC(=O)Nc1ccc(S(=O)(=O)NC2(C(F)(F)F)NC(=O)N(c3ccc(Cl)cc3)C2=O)cc1 (stereo not given) | 7.68% | 
25 | CCCn1nnnc1-c1cc(Cl)cc(Cl)c1 |  | 2.82 µM (active)

Row | SMILES | activity, negative = inhibition | AC50
26 | Cc1sc2ncn(CC(=O)NCCCC(=O)N3CCN(c4ncccn4)CC3)c(=O)c2c1C | -23.7% | 
27 | CCc1ccc(NC(=O)C2CCN(S(=O)(=O)c3c(C)[nH]c(=O)[nH]c3=O)CC2)cc1 | -6.06% | 
28 | CC(CCN)(CCN)[N+](=O)[O-] | -10.4% [at 11.4 µM] | 
29 | O=C(CCCn1c(=S)[nH]c2ccc(Br)cc2c1=O)NCC1CCCO1 (stereo not given) |  | 4.47 µM (active)
30 | COc1ccc(-n2c(=O)cnc3cnc(Oc4ccccc4)nc32)cc1 |  | 15.8 µM (active)
31 | Cc1c(CCO)c(=O)n(C)n1C(=O)c1ccc(F)cc1 | 12.2% | 
32 | COc1ccc(OC)c2[nH]c(=O)c(CCNC(=O)COc3ccccc3)cc12 |  | 11.2 µM (active)
33 | Nn1nnc2ccccc21 |  | 12.6 µM (active)
34 | COc1ccc(CCN=CC2=C(O)CC(C)(C)CC2=O)cc1 | -18.3% | 
35 | Cc1ccc(C)c2sc(NC(=O)c3ccc(N4CCCCC4)c([N+](=O)[O-])c3)nc12 | 0.997% | 
36 | O=C1C2C3C=CC(C3)C2C(=O)N1/N=C/c1cn(Cc2ccccc2)c2ccccc12 (stereo not given) |  | 15.8 µM (active)
37 | CCN1C(=O)[C@H]2[C@H]3[C@H](O)[C@H](O)C/C(=N/OCC(C)C)[C@@H]3CC[C@@H]2C1=O | -10.8% [at 11.4 µM] | 
38 | FC(F)(F)c1nnc2c(Sc3ccccc3)nc3ccc(Cl)cc3n12 |  | 0.708 µM (active)
39 | Cc1nc(S(=O)(=O)N(C)c2ccccc2)c(C#N)c(C)c1Cl |  | 15.8 µM (active)
40 | O=C(Oc1ccc2ccccc2c1Br)N1CCCCCC1 |  | 4.47 µM (active)
41 | COc1ccc(NC(=O)CSc2nnc(Cc3cccn3C)n2CCc2ccccc2)c(OC)c1 | -35.8% | 
42 | CC1=CC(=O)CC(C)(C)[C@]1(O)/C=C\C(C)=C\C(=O)O | -7.1% [at 11.4 µM] | 
43 | Nc1ccn([C@@H]2CC[C@H](CO)O2)c(=O)n1 | -8.58% [at 25.6 µM] | 
44 | Cc1cc(OC(=O)c2ccc(Cl)cc2)cc(=O)n1C |  | 25.1 µM (active)
45 | Cc1ccc(C)c(S(=O)(=O)N2CCC(c3nc4c(nnn4Cc4ccc(F)cc4)c(=O)[nH]3)CC2)c1 | -22.9% | 
46 | Cc1ccc(C(CC(N)=O)c2ccco2)cc1 (stereo not given) | -5.6% | 
47 | CN(C)c1nc(-c2cccnc2)nc2ccccc12 |  | 0.126 µM (active)
48 | Clc1cccc(Oc2cnc3ccccc3n2)c1 |  | 2.51 µM (active)
49 | Cc1cc(C)c(NC(=O)CS(=O)CC(=O)NCCCc2ccccc2)c(C)c1 (stereo not given) | 0.118% | 
50 | Cc1ccc(S(=O)(=O)N2CCC(C(=O)NCc3cccnc3)CC2)cc1 | -1.53% | 
